Screening results (PubChem)
The entries come from a sample that favours hits as a whole.
Eya2 phos inh – blocks the phosphatase activity of human Eya2 | recombinant Eya2, OMFP fluorescence dephosphorylation (OMFP is methylfluorescein phosphate) | Potency, µM (top dose mostly 76.9 µM), for inactives: at the top dose activity, negative = inhibition, most hits filed as inhibitors | 330,000 tested, 0.006% active; further: on the % scale 0 is the no-effect control and ±100 the full control effect
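Eya2 (0.2 uM) preincubated 10 min at ambient with compound, then OMFP substrate added at 50 uM; 10 min reaction in 50 mM HEPES pH 7.5, 50 mM NaCl, 5 uM MgCl2, 0.05% BSA, 1 mM DTT. Fluorescence read at Ex 485/Em 525 nm.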
ClpP mod – qHTS Assay for Activators of ClpP; 340,000 tested, 1.9% active; AID 651965, 2013; purified B. subtilis ClpP, FRET peptide cleavage, 20 min; ATP-dependent Clp protease proteolytic subunit (Bacillus subtilis (strain 168)), P80244; Potency, µM (highest dose often 57.5 µM), inactives show at the highest dose activity change, negative = active; active means well fitted falling curve with a large enough effect; further: the source files actives as falling curves though it sought activators and does not explain the sign; nearly all actives have a fitted effect of over 65% in size
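Purified B. subtilis ClpP, 10 microg/mL final in Tris/HCl pH8 with KCl, BSA, glycerol and Tween-20, cleaved an Abz/nitrotyrosine-quenched decapeptide. Fluorescence (ex 320, em 430) was read at 0 and 20 min at room temperature. Delta was normalized to 5.8 microM ADEP and DMSO/no-enzyme controls.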
GALK inh – galactokinase (human) inhibition. 270,000 tested, 0.007% active. P51570. AID 1868. Potency, µM (series often up to 57.5 µM), inactives show at the highest dose activity change, negative = inhibition, most hits filed as inhibitors. Purified GALK, Kinase-Glo residual ATP luminescence; further: on the % scale 0 is the no-effect control and ±100 the full control effect
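Kinase-Glo Plus luminescence measured ATP left after a 1 h room-temperature reaction. The reaction used 5 nM GALK, 100 uM galactose and 35 uM ATP at pH 8.0 (20 mM HEPES, 5 mM MgCl2, 60 mM NaCl, 1 mM DTT, 0.01% BSA).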
USP2a inh – USP2a (human) protease inhibition | USP2 core, Ub-CHOP2 coupled fluorogenic reporter, 485/531 | Potency, µM (doses to about 38.3 µM), without a hit: at the top dose activity change, negative = inhibition, usual class: inhibitors | 330,000 tested, 0.01% active;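 further: plate controls were DMSO wells for no effect and full inhibition by NEM control for full effect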
Target sequence (O75604 whole entry, looked up): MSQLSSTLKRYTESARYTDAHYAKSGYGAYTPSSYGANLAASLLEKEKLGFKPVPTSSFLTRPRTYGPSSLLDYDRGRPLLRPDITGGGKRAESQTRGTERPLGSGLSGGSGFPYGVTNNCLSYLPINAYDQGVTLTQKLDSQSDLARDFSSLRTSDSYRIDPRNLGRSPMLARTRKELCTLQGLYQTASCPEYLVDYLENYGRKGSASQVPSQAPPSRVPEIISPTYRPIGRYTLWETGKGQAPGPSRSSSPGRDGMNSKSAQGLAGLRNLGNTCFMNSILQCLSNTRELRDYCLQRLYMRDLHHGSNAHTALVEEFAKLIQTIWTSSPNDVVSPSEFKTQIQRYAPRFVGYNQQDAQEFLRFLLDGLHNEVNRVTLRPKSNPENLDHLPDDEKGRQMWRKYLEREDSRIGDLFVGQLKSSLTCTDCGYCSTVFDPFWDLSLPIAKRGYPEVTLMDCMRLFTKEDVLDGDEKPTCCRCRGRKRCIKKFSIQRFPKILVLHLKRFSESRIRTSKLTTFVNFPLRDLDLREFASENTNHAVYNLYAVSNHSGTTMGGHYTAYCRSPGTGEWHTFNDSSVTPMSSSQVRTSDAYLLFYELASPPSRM
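USP2 core (10nM final) preincubated 30min RT with compound in 20mM Tris-HCl pH 8.0, 2mM CaCl2, 2mM beta-mercaptoethanol, 0.05% CHAPS; 25nM Ub-CHOP2 plus 25nM reporter substrate added, fluorescence (Ex485/Em531) read after 60min.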
* hit, by the source's call; u = inconclusive; x = no result shown. Unless noted, the call rests on the fitted dose curve; in most records, active means well fitted inhibition curve with a large enough effect; inconclusive means small, poorly fitted or top-dose-only effect, or effect the other way; inactive means flat fitted curve, though single readings scatter. Potency means the concentration at half of the fitted maximal effect.

SMILES	Eya2 phos inh	ClpP mod	GALK inh	USP2a inh
COc1ccc(C2Nc3ccccc3C(=O)N2Cc2ccccc2)cc1CSc1ccccn1 (stereo not given)	5%	14µM*	-1%	-5%
CCOC(=O)CCNC(C)C1COc2ccccc2O1 (stereo not given)	-7%	6.3µM*	4%	3%
CCCCC1OC2(C)OC(=N)C1(C#N)C(C#N)(C#N)C2c1ccccc1 (stereo not given)	15%	32µM*	-1%	7%
O=S1(=O)c2c(Oc3cccc4ccccc34)cccc2OC(COCc2ccccc2)CN1C1CCCC1 (stereo not given)	x	0%	x	x
CC(CN1CCCCC1)OC(=O)c1cccc(F)c1 (stereo not given)	6%	x	x	-2%
CCCCN1CN(S(=O)(=O)c2ccc(OC)cc2)c2nc3ccccc3nc21	12%	4%	-5%	-1%
N#Cc1ccc(-c2cccs2)nc1SCC(=O)Nc1cccc(C(F)(F)F)c1	x	4%	x	x
COc1cc(SC#N)ccc1N=Cc1c(C)[nH]n(-c2cccc3ccccc23)c1=O	0%	28µM*	3%	-2%
COc1ccc2c(Cl)c(C(=O)NCCc3ccc(S(N)(=O)=O)cc3)sc2c1	9%	14µM*	-6%	5%
COc1ccc(-n2ncc3c(NCC(C)C)ncnc32)cc1	-5%	32µM*	1%	2%
CCC(c1nnnn1-c1c(C)cccc1C)N1CCN(C/C=C/c2ccccc2)CC1 (stereo not given)	x	-1%	x	x
COc1ccc(CNC(=O)CCS(=O)(=O)c2cc3c4c(c2)CCN4C(=O)CC3)cc1OC	x	-2%	x	x
O=c1[nH]c2cc3c(cc2cc1C(c1nnnn1CC1CCCO1)N1CCCCCC1)OCO3 (stereo not given)	-7%	x	1%	3%
COC(=O)Nc1ccc(S(=O)(=O)N2CCC(C(=O)N3CCC(C)CC3)CC2)cc1	u	x	5%	2%
O=C(O)c1ccc(S(=O)(=O)N2CCC3(CC2)CC(=O)c2ccccc2O3)cc1	10%	32µM*	x	4%
CC(C)NC(=O)COc1ccc2c(c1)C(=O)CC(C)(C)O2	0%	5%	0%	5%
CCC1CCCCN1CC(O)Cn1c2ccccc2n2c(=O)cc(C)c(C#N)c12 (stereo not given)	2%	28µM*	0%	1%
COc1nc(-c2ccccc2)ccc1-c1noc(-c2ccco2)n1	6%	32µM*	0%	-2%
COc1cccc(CNC(=O)c2cc3oc4ccccc4c3n2C)c1OC	-3%	25µM*	-1%	-7%
CSc1nnc(-c2sc3cc(C(F)(F)F)cnc3c2-c2ccccc2)n1C	-1%	32µM*	0%	-1%
CC(=O)C1=C(C)NC(SCC(=O)c2ccc(Cl)cc2)=C(C#N)C1CC(C)C (stereo not given)	-8%	25µM*	1%	-3%
Cc1nc2oc3c(NCc4ccccn4)ncnc3c2c2c1COC(C)(C)C2	-23%	39%	1%	-1%
COc1ccccc1N1CCN(C(c2ccc(C)cc2)c2nnnn2C(C)C)CC1 (stereo not given)	10%	-2%	0%	2%
CCN(C(=O)COC(=O)c1oc2ccc(OC)cc2c1C)C1CCS(=O)(=O)C1 (stereo not given)	5%	8.9µM*	x	1%
CC1CCCCN1C(=O)COC(=O)C1CCN(S(=O)(=O)c2c(Cl)cccc2Cl)CC1 (stereo not given)	3%	16µM*	4%	-1%
SMILES	Eya2 phos inh	ClpP mod	GALK inh	USP2a inh
Cc1ccc(Cn2c(CCNC(=O)c3cccc(C)c3)nc3ccccc32)cc1	x	22µM*	x	x
COc1ccc(NCc2nnc(SCC(=O)Nc3ccccc3)n2C)cc1	-7%	x	4%	3%
CCc1ccc2occ(CC(=O)Nc3c(C(=O)Nc4ccc(C)cc4)oc4ccccc34)c2c1	x	261%	x	x
CSc1nc(Sc2ccccc2Cl)c2ccccc2n1	6%	32µM*	0%	4%
CCOC(=O)C(C(=O)Nc1cccc(C)n1)C1CCCCC1 (stereo not given)	11%	-1%	0%	0%
CCCC(=O)NC1=C(C#N)C2(CCCCC2)Cc2ccccc21	6%	-2%	2%	-5%
CCOC(=O)Cc1cc(C(=O)Nc2ccc(Br)cc2)sc1-c1ccc(C)cc1	x	22µM*	x	x
O=C(NCC(=O)N(c1ccccc1)C(C(=O)NC1CCCC1)c1ccncc1)c1cccs1 (stereo not given)	4%	x	17%	0%
COc1ccc(C(=O)Nc2nc3ccc(S(=O)(=O)N4CCCC4)cc3s2)cc1	x	-2%	x	x
CC1CN(Cc2cn(C)nc2-c2ccc(Oc3ccccc3)cc2)CCN1C (stereo not given)	-2%	-2%	0%	0%
Cc1ccc(C)c(NC(=O)Cn2c(=O)n(Cc3ccccc3)c(=O)c3oc4ccccc4c32)c1	x	-8%	x	x
Cc1cc(C)n(CCCNC(=O)c2cc(COc3ccc(C)c(C)c3)on2)n1	6%	-12%	-5%	-1%
CC1CCCCN1Cc1c(O)ccc2c(=O)c(-c3ccc(Br)cc3)coc12 (stereo not given)	1%	4%	1%	-4%
CC(=O)N1CCN(C(=O)c2ccc(NS(=O)(=O)c3ccc(Cl)c(Cl)c3)cc2)CC1	x	14µM*	x	x
CCc1cccc2c(C(=O)COC(=O)c3nccnc3N)c[nH]c12	8%	28µM*	x	4%
Cc1ccc(S(=O)(=O)N(C)C)cc1NC(=O)c1cc(-c2ccco2)nc2ccccc12	-8%	28µM*	-1%	2%
COc1ccc(/C=C/C(=O)N2CCNC(=O)C2)c(OC)c1	-3%	-15%	13%	2%
O=c1[nH]c2cc3c(cc2cc1C(c1nnnn1CC1CCCO1)N1CCCCCC1)OCCO3 (stereo not given)	1%	32µM*	3%	2%
COc1ccc(CNC(=O)c2cc3c(=O)n(Cc4cccnc4)ccc3nc2C)cc1	x	25µM*	x	x
COc1ccccc1CNC(=O)c1cnc2sc(N3CCCCCC3)nn2c1=O	x	14µM*	x	x
CCC1c2ccc(C)n2CCN1C(=O)Nc1ccccc1C(=O)OC (stereo not given)	u	35µM*	8%	u
Cc1ccc(-c2nc3ccccc3o2)cc1NC(=S)NC(=O)c1cc2ccccc2o1	2%	16µM*	-2%	2%
Cc1ccc(C(=O)Nc2cc(-c3nc4cc(Cl)ccc4o3)ccc2C)c(C)c1	x	0%	x	x
COc1ccc(Nc2oc(-c3ccc(COc4ccc(OC)cc4)o3)nc2C#N)cc1	x	16%	x	x
O=C(c1ccc(S(=O)(=O)N2CCCCCC2)cc1)N1CCN(c2ccccn2)CC1	-24%	0%	-5%	0%
SMILES	Eya2 phos inh	ClpP mod	GALK inh	USP2a inh
Cc1nc2ccccc2nc(C)c1=NOCc1ccc(C#N)cc1	0%	-3%	-1%	5%
COc1ccc(-c2cc3ccccc3[nH]2)cc1	-1%	x	-1%	1%
CCOCCCn1c(=S)[nH]c2cc(C(=O)NCCOC)ccc2c1=O	1%	1%	1%	-5%
Cc1ccccc1C(=O)N/N=C/c1ccc(Sc2ccccn2)o1	x	-15%	2%	2%
c1ccc(-c2nc3ccccc3n2C(c2ccccc2)c2nc3ccccc3[nH]2)cc1 (stereo not given)	x	5%	x	x
CCOc1ccc(-c2cc(OC(=O)c3ccc(F)cc3)c3c(C)oc(C)c3c(=O)c2)cc1	x	-3%	x	x
